In all, about 5,500 compounds went through this assay and about 2,000 (36%) were called active. Roughly 18% stayed inconclusive and do not appear here. Cut-off read from the data, not from the text of the source: active = normalized growth mostly below about 0.91 (no sharp cut-off); inconclusive = no clear call, values can overlap the other calls; inactive = mostly above about 0.92. The list shows a part of the results.
Assay: chemical genetic growth profiling, strain panel (AID 1159580);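 note: tested at 20 µM; growth read once vehicle control cultures reached saturation at 30 °C; 1 = growth at the plate median or of vehicle wells; lower values mean less growth of the strain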
Details: S. cerevisiae deletion strains, growth OD

Measured: normalized growth

CO/N=C1/CN(c2nc3c(cc2F)c(=O)c(C(=O)O)cn3C2CC2)CC1CN (centres undefined)
inactive: locus YAL021C, strain ccr4, active compounds read low 1 | locus YAL026C, strain drs2, active compounds read low 1.02 | locus YAL030W, strain snc1, active compounds read low 0.992 | locus YBL061C, strain skt5, active compounds read low 0.99 | locus YBR009C, strain hhf1, active compounds read low 0.953 | locus YBR023C, strain chs3, active compounds read low 1.02 | locus YBR171W, strain sec66, active compounds read low 1.02 | locus YBR231C, strain swc5, active compounds read low 0.998 | locus YBR279W, strain paf1, active compounds read low 1.02 | locus YCL011C, strain gbp2, active compounds read low 1.01 | locus YCL016C, strain dcc1, active compounds read low 0.973 | locus YCL069W, strain vba3, active compounds read low 1.02 | locus YCR088W, strain abp1, active compounds read low 1.02 | locus YDL005C, strain med2, active compounds read low 1.04 | locus YDL040C, strain nat1, active compounds read low 1 | locus YDR001C, strain nth1, active compounds read low 1.02 | locus YDR069C, strain doa4, active compounds read low 0.979 | locus YDR137W, strain rgp1, active compounds read low 1.07 | locus YDR159W, strain sac3, active compounds read low 0.975 | locus YDR195W, strain ref2 0.979 | locus YDR297W, strain sur2, active compounds read low 1 | locus YDR334W, strain swr1, active compounds read low 1.02 | locus YDR335W, strain msn5, active compounds read low 1.01 | locus YDR392W, strain spt3, active compounds read low 0.937 | locus YEL003W, strain gim4, active compounds read low 1.03 | locus YEL037C, strain rad23, active compounds read low 1.02 | locus YEL061C, strain CIN8 (second series), active compounds read low 1.01 | locus YER015W, strain faa2, active compounds read low 1.01 | locus YER016W, strain bim1, active compounds read low 1.04 | locus YER111C, strain swi4, active compounds read low 1.03 | locus YER155C, strain BEM2 (second series), active compounds read low 0.977 | locus YFR010W, strain ubp6, active compounds read low 0.982 | locus YGL167C, strain pmr1, active compounds read low 1.01 | locus YGL173C, strain kem1, active compounds read low 0.987 | locus YGL227W, strain vid30, active compounds read low 1.01 | locus YGL240W, strain doc1, active compounds read low 0.967 | locus YGL253W, strain hxk2, active compounds read low 1.02 | locus YHR013C, strain ard1, active compounds read low 1.02 | locus YHR027C, strain rpn1, active compounds read low 1 | locus YHR030C, strain SLT2, active compounds read low 0.983 | locus YHR079C, strain IRE1, active compounds read low 0.949 | locus YHR142W, strain chs7, active compounds read low 1.02 | locus YJL092W, strain hpr5, active compounds read low 0.973 | locus YJL095W, strain BCK1 (second series), active compounds read low 0.992 | locus YJL095W, strain BCK1, active compounds read low 0.98 | locus YJL115W, strain asf1, active compounds read low 0.956 | locus YJL129C, strain trk1, active compounds read low 0.997 | locus YJL154C, strain vps35, active compounds read low 1.02 | locus YJL164C, strain tpk1, active compounds read low 0.985 | locus YJL166W, strain qcr8, active compounds read low 0.998 | locus YJL187C, strain SWE1, active compounds read low 0.998 | locus YJR066W, strain TOR1, active compounds read low 0.949 | locus YKL160W, strain elf1, active compounds read low 1.02 | locus YKR026C, strain gcn3, active compounds read low 1.01 | locus YKR091W, strain srl3, active compounds read low 1.01 | locus YLL001W, strain dnm1, active compounds read low 0.98 | locus YLL026W, active compounds read low 1.01 | locus YLL041C, strain sdh2, active compounds read low 1.02 | locus YLR027C, strain aat2, active compounds read low 1.01 | locus YLR113W, strain HOG1, active compounds read low 0.999 | locus YLR221C, strain rsa3, active compounds read low 0.98 | locus YLR258W, strain gsy2, active compounds read low 1.02 | locus YLR262C, strain YPT6 (second series), active compounds read low 0.978 | locus YLR342W, strain FKS1, active compounds read low 0.958 | locus YLR357W, strain rsc2, active compounds read low 0.981 | locus YLR370C, strain arc18, active compounds read low 1.02 | locus YLR384C, strain iki3, active compounds read low 1.01 | locus YML120C, strain ndi1, active compounds read low 0.998 | locus YMR125W, strain sto1, active compounds read low 1.02 | locus YMR129W, active compounds read low 1.01 | locus YMR205C, strain PFK2, active compounds read low 1.01 | locus YMR231W, strain pep5, active compounds read low 1.01 | locus YNL071W, strain lat1, active compounds read low 1.02 | locus YNL183C, strain NPR1, active compounds read low 0.903 | locus YNL209W, strain ssb2, active compounds read low 1.01 | locus YNL248C, strain rpa49, active compounds read low 1.02 | locus YNL322C, strain KRE1 (second series), active compounds read low 1.03 | locus YNR049C, strain mso1, active compounds read low 1.01 | locus YOR001W, strain rrp6, active compounds read low 1.01 | locus YOR070C, strain gyp1, active compounds read low 1 | locus YOR080W, strain dia2, active compounds read low 0.974 | locus YOR083W, strain WHI5, active compounds read low 0.987 | locus YOR106W, strain vam3, active compounds read low 0.993 | locus YOR231W, strain MKK1, active compounds read low 0.989 | locus YOR265W, strain rbl2, active compounds read low 1.01 | locus YOR270C, strain vph1, active compounds read low 1.03 | locus YOR290C, strain snf2, active compounds read low 1.03 | locus YPL051W, strain arl3, active compounds read low 1 | locus YPL078C, strain atp4, active compounds read low 1.04 | locus YPL106C, strain sse1, active compounds read low 1.01 | locus YPL240C, strain hsp82, active compounds read low 1.02 | locus YPL256C, strain CLN2, active compounds read low 1
active: locus YLR320W, strain mms22, active compounds read low 0.707 | locus YMR058W, strain fet3, active compounds read low 0.816
